Assay [1] deals with Rap guanine nucleotide exchange factor 3 (Homo sapiens) (UniProt O95398). Kind of assay: Confirmatory qHTS for agonist of cAMP-regulated guanine nucleotide exchange factor 3 (EPAC1) (AID 1645881).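 Further: EPAC1 catalysed release of BODIPY-GDP from Rap1B seen as fluorescence loss; 100% = effect of cAMP agonist control; nearly all actives have a fitted effect of over 75% in size.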
Assay [2] addresses Rap guanine nucleotide exchange factor 4 (Homo sapiens) (UniProt Q8WZA2). Kind of assay: Confirmatory qHTS for agonist of cAMP-regulated guanine nucleotide exchange factor 4 (EPAC2) (AID 1645884).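 Further: nucleotide exchange releases bodipy-GDP from Rap1 and this lowers its fluorescence; on the % scale 0 is the no-effect control and ±100 the full control effect; nearly all actives have a fitted effect of over 65% in size.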
For assay [3] the target is unchanged. Kind of assay: Confirmatory qHTS for antagonist of cAMP-regulated guanine nucleotide exchange factor 4 (EPAC2) (AID 1645885). Further: on the % scale 0 is the no-effect control and ±100 the full control effect; nearly all actives have a fitted effect of over 25% in size. Background: Quantitative high-throughput screening tests each substance at several concentrations.
Assay [4] has as its target Rap guanine nucleotide exchange factor 3 (Homo sapiens) (UniProt O95398). The assay can be described thus: Counterscreen qHTS for antagonist of cAMP-regulated guanine nucleotide exchange factor 3 (EPAC1) (AID 1645888).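 Further: fluorescence loss as bound BODIPY-GDP is released from Rap1B; % of control where 0% means no effect.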 A digest of the protocol:
(§1)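 Rap1B–BODIPY-GDP (250 nM) with 50 uM GDP; compounds pin-transferred to 9.74 nM–152 uM final (activator) or from 7.32 nM upwards (inhibitor). Fluorescence Ex/Em 480/540 nm read at 5 and 30 min, then after adding cAMP or buffer, at room temperature.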
For orientation: Counterscreens check selectivity or assay interference.

Assay [5] shares this target. The assay can be described thus: Counterscreen qHTS for agonist of cAMP-regulated guanine nucleotide exchange factor 3 (EPAC1) (AID 1645889). Further: % of control where 0% means no effect; nearly all actives have a fitted effect of over 40% in size. A digest of the protocol:
as §1

In assay [6] the target is DNA repair nuclease/redox regulator APEX1 (Homo sapiens) (UniProt P27695). Kind of assay: qHTS Validation Assay for Inhibitors of the Human Apurinic/apyrimidinic Endonuclease 1 (APE1) (AID 1705;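 further: TAMRA fluorescence gain over two minutes as APE1 cuts a quenched THF abasic duplex; on the % scale 0 is the no-effect control and ±100 the full control effect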). A digest of the protocol: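 qHTS, 1536-well. APE1 + cpd 15 min RT → 50 nM TAMRA/BHQ-2 THF-abasic dsDNA substrate → kinetic fluorescence, 3 reads/60 s; delta(read3−read1) = reaction progress. No-enzyme buffer = negative control.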

Assay [7] is described as follows: Counterscreen for APE1 Inhibitors: Fluorescent Dye Displacement Validation Assay (AID 1707).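 Further: plate controls were ThO with dsDNA and no compound for no effect and ThO without dsDNA for full effect.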 A digest of the protocol:
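Reaction mixture of 250 nM Thiazole Orange and 50 nM double-stranded abasic-site DNA was dispensed, compounds were pin-transferred, and fluorescence was read at endpoint (480 nm ex, 540 nm em). Reduced fluorescence indicated dye displacement by DNA binding.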

Assay [8] concerns the target Endonuclease 4 (Escherichia coli (strain K12)) (UniProt P0A6C1). The assay can be described thus: Counterscreen for APE1 Inhibitors: qHTS Validation Assay for Inhibitors of Endonuclease IV (AID 1708). Further: on the % scale 0 is the no-effect control and ±100 the full control effect. In a few lines: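 Conditions: 2 nM enzyme, 50 nM TAMRA/BHQ-2 substrate, pH 7.5 Tris buffer with 2 mM MgCl2, RT. Compound preincubation 15 min; readout three fluorescence reads 60 s apart, third-minus-first.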

A short description of assay [9]: qHTS for differential inhibitors of proliferation of Plasmodium falciparum line 7G8 (AID 1815).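 Further: potency means the concentration at half of the fitted maximal effect; parasite growth measured after three days of incubation.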
Assay [10] is described as follows: qHTS for differential inhibitors of proliferation of Plasmodium falciparum line GB4 (AID 1816).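 Further: potency means the concentration at half of the fitted maximal effect; parasite growth measured after 72 h incubation.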 The following applies: Potency: Plasmodium falciparum GB4 proliferation inhibition.
The nature of assay [11]: qHTS for differential inhibitors of proliferation of Plasmodium falciparum line D10 (AID 1877).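 Further: potency means the concentration at half of the fitted maximal effect; parasites grown with compound for 72 h before DNA staining.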
Assay [12] in a line: qHTS for differential inhibitors of proliferation of Plasmodium falciparum line Dd2 (AID 1882). Further: potency means the concentration at half of the fitted maximal effect; nearly all actives have a fitted effect of over 65% in size. The note with it: Potency: Plasmodium falciparum Dd2 proliferation inhibition. In a few lines:
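SYBR Green DNA fluorescence (ex 485, em 535 nm) after overnight lysis quantifies parasite growth; compound exposure lasted 72 h at 37 C on infected red cells at 2.5% hematocrit, 0.3% parasitemia (final). Artemisinin 0.29 uM and vehicle wells define normalization.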

A short description of assay [13]: qHTS for differential inhibitors of proliferation of Plasmodium falciparum line W2 (AID 1883).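 Further: potency means the concentration at half of the fitted maximal effect; parasites grown with compound for 72 h before lysis and staining.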 The note with it: Potency: Plasmodium falciparum W2 proliferation inhibition.
Assay [14] can be described thus: qHTS for differential inhibitors of proliferation of Plasmodium falciparum line HB3 (AID 1886).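 Further: potency means the concentration at half of the fitted maximal effect; parasites grown with compound for 72 h before SYBR Green readout.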 The note with it: Potency: Plasmodium falciparum HB3 proliferation inhibition.
The target of assay [15] is Ferritin light chain (Equus caballus) (UniProt P02791). The assay can be described thus: qHTS Validation Assay for Identification of Novel General Anesthetics (AID 2323). Further: on the % scale 0 is the no-effect control and ±100 the full control effect. In a few lines: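 Fluorescence at 535 nm (excitation 380 nm) reported loss of 1-AMA binding to horse-spleen apoferritin (10 uM) in PBS with 50% saturated 1-aminoanthracene, after 10 min room-temperature incubation with compound; values from Hill fits of normalized response.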

Assay [16] concerns the target ATP-dependent DNA helicase Q1 (Homo sapiens) (UniProt P46063). Kind of assay: qHTS Validation Assay for Inhibitors of RecQ-Like Dna Helicase 1 (RECQ1) (AID 2353).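 Further: plate controls were DMSO vehicle for no effect and enzyme-free control for full effect.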 In a few lines: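 RECQ1T1 50 nM; forked duplex (20 bp + 30-nt ss tails) 200 nM, ATP 2 mM final; pH 8.0, 2 mM MgCl2, 2.5 ug/ml poly(dI-dC); 15 min compound preincubation; discontinuous kinetic read over 2 h at RT.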

Assay [17] is described as follows: Validation screen for inhibitors of Lassa infection (AID 463096; calls by dose curve; further: potency means the concentration at half of the fitted maximal effect).
In assay [18] the target is M-phase phosphoprotein 8 (Homo sapiens) (UniProt Q99549). The assay can be described thus: qHTS Validation Assay for Inhibitors for MPP8 Chromodomain Interactions with Methylated Histone Tails (AID 488949). Further: nearly all actives have a fitted effect of over 55% in size. Further: potency means the concentration at half of the fitted maximal effect. A digest of the protocol: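 50 nM MPP8 + 50 nM b-H3K9me3 peptide, PBS pH 7.4/0.01% Tween-20, 30 min RT; + cpd 30 min RT; + AlphaScreen donor/Ni-chelate acceptor beads 10 ug/mL final, 30 min dark; luminescence read.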
Sequence of M-phase phosphoprotein 8 (Homo sapiens) (Q99549 whole entry, looked up): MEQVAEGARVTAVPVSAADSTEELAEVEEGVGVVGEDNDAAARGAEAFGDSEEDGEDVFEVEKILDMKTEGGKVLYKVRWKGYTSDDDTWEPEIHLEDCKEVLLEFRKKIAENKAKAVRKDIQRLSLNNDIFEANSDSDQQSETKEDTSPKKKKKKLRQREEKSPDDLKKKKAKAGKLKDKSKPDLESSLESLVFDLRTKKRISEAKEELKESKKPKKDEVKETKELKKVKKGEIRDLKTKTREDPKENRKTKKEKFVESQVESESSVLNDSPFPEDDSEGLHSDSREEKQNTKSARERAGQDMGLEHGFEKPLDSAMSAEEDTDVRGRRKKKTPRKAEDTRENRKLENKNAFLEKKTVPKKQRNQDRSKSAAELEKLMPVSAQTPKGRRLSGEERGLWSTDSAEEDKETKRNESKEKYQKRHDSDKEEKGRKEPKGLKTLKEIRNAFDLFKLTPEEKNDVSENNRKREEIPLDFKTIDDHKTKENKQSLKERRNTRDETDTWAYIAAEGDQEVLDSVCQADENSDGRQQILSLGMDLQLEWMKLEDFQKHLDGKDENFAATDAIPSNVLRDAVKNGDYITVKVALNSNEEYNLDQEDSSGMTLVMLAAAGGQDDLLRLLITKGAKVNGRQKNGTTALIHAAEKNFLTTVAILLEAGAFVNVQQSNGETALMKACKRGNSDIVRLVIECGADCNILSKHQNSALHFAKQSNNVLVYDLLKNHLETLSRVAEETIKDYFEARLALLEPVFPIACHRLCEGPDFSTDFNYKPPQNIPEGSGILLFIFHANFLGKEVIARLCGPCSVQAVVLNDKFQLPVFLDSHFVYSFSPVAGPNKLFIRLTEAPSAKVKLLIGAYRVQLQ

Assay [19] has as its target Transient receptor potential cation channel subfamily V member 1 (Homo sapiens) (UniProt Q8NER1). The assay can be described thus: HTS Assay for Compounds that Act as Enhancers of the Vanilloid Receptor 1 (AID 488979). Further: 0% is about no effect. A digest of the protocol: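 TRPV1 cells loaded with Fluo-8 calcium dye; compound added and Ca2+ signal (ex 480/em 520 nm) followed 3 min, then capsaicin at EC20 added and read 2 more min to detect enhancement.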

The target of assay [20] is Thyrotropin receptor (Homo sapiens) (UniProt P16473). Kind of assay: qHTS Assay for Antagonists of the Thyroid Stimulating Hormone Receptor (AID 488980). Further: 0% is about no effect. A digest of the protocol: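 Readout is cAMP by HTRF competition between cellular cAMP and cAMP-d2 for a cryptate-labelled antibody. Antagonism was assessed in TSHR-transfected HEK293 cells stimulated with 4 nM TSH (EC80, final) in the presence of RO 20-1724.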
Sequence of Thyrotropin receptor (Homo sapiens) (P16473 whole entry, looked up): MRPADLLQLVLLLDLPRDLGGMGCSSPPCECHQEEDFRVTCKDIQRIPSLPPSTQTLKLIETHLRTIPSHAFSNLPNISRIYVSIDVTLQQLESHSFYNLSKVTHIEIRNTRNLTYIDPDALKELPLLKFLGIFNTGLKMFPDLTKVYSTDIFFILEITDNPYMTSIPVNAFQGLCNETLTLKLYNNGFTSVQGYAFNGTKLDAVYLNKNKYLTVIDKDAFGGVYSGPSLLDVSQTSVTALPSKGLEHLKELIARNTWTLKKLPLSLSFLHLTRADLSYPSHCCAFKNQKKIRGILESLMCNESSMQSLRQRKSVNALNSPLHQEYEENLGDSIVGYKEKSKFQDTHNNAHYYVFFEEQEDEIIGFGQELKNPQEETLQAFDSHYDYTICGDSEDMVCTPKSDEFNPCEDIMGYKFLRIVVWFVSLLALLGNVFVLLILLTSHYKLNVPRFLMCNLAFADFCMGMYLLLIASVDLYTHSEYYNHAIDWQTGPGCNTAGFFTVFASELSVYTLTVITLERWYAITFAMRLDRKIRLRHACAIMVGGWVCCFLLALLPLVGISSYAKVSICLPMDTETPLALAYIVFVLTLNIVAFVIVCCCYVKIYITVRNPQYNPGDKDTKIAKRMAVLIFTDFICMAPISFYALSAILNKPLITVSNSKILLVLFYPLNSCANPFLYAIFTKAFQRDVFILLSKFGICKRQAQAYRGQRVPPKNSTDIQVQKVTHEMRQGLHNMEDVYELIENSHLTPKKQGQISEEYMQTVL

Assay [21] concerns the target Thyrotropin-releasing hormone receptor (Homo sapiens) (UniProt P34981). The assay can be described thus: qHTS for Small Molecule Agonists and Allosteric Enhancers of Human TRH Receptor: Validation Screen for Agonists (AID 493127;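 active means calcium activation more than 3 SD above the typical response in the agonist read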;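 further: intracellular calcium rise by fluo-8 fluorescence before TRH EC20 addition; 0% is about no effect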). The following applies: TRH receptor agonist cell assay; at 2 µM; active compounds read high. A digest of the protocol:
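Compound-evoked intracellular calcium release in fluo-8-loaded TRHR cells, read kinetically on FDSS (Ex 480/Em 530, 1 s/cycle) after 23 nL pintool transfer. Agonist phase preceded 10 nM TRH EC20 addition.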

Assay [22] has as its target Galactokinase (Homo sapiens) (UniProt P51570). Kind of assay: qHTS Validation Assay for Inhibitors of Human Galactokinase (GALK) (AID 493189). Further: 0% is about no effect. In a few lines: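 5 nM GALK / 100 uM galactose / 35 uM ATP, 20 mM HEPES pH8.0, 5 mM MgCl2, 60 mM NaCl, 1 mM DTT, 0.01% BSA (final). RT 1 h; Kinase-Glo Plus luminescence.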
Assay [23] in a line: NFAT Signaling Pathway (AID 444; active means well fitted curve in either direction with a large enough effect, not every such curve was filed as active;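 further: carbachol stimulus at about its EC50 of 1 µM final; on the % scale 0 is the no-effect control and ±100 the full control effect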). The note with it: Jurkat NFAT-bla M1, carbachol, beta-lactamase ratio, 5 h; at 17.2 µM (top of the series). In a few lines:
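Jurkat cells with NFAT-driven β-lactamase reporter and co-expressed M1 receptor, stimulated with carbachol (final 1 uM, ~EC50), compound titration, 5 h at 37 °C. CCF4 loaded 1 h at RT; 460/530 nm ratio gave %activity and AC50.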

For assay [24], the target named is Glucocorticoid receptor (Homo sapiens) (UniProt P04150). Kind of assay: GR-GFP Redistribution (AID 450;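 active means compounds whose dose series gives a full or clear partial fitted curve of increased nuclear translocation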; further: potency means the concentration at half of the fitted maximal effect). The note with it: U2OS GR-GFP nuclear translocation, laser cytometry, 2 h.
Assay [25] can be described thus: qHTS Assay for Identification of Small Molecule Agonists for Hypoxia Response Element Signaling Pathway (AID 914; active means well fitted activation curve with a large enough effect in the signal ratio, with a control signal flat, not every such curve was filed as active; the % refers to the signal ratio; further: potency means the concentration at half of the fitted maximal effect). The note with it: ME-180 HRE-bla reporter, beta-lactamase ratio, CoCl2, 17 h; activation: active compounds read high. A digest of the protocol: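 ME-180 cells carrying an HRE-driven beta-lactamase reporter were treated with compounds in a titration series plus an EC50 level of CoCl2 for 17 h at 37 degrees Celsius; CCF4 readout as the 460nm/530nm ratio gave AC50 values.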

Assay [26] is described as follows: qHTS for differential inhibitors of proliferation of Plasmodium falciparum line 3D7 (AID 1876). Further: potency means the concentration at half of the fitted maximal effect.
Assay [27] is described as follows: Validation screen for small molecules that induce DNA re-replication in MCF 10A normal breast cells (AID 463097). Further: potency means the concentration at half of the fitted maximal effect; nearly all actives have a fitted effect of over 60% in size. A digest of the protocol: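 Image-based qHTS: normal breast cells are incubated with compound for 48 hr, stained with Hoechst, and scanned for total nuclear fluorescence. Compounds raising the fraction of nuclei with elevated DNA content count as re-replication inducers.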

Assay [28] can be described thus: Quantitative high throughput screen for delayed death inhibitors of the malarial parasite plastid, 96 hour incubation (AID 488745). Further: potency means the concentration at half of the fitted maximal effect; nearly all actives have a fitted effect of over 70% in size. A digest of the protocol: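 Decreased firefly luciferase luminescence indicates inhibited growth of reporter-integrated P. falciparum after two generations (96 h, 37 C, 5% CO2). Infected erythrocytes at 0.1% parasitemia, 2% hematocrit, in Albumax-supplemented RPMI 1640.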

Assay [29] is described as follows: Validation screen for small molecules that induce DNA re-replication in SW480 colon adenocarcinoma cells (AID 504364). Further: 0% is about no effect. In a few lines:
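Image-based DNA content read-out: Hoechst stain 40 min, total nuclear fluorescence intensity (ex 405 nm, em 500-530 nm) after 48 h compound exposure of 250 SW480 cells/well at 37 C, 5% CO2, versus DMSO vehicle.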

Values without a mark were called inactive. Records with an inconclusive call do not appear. Activity calls are given as the source filed them. Unless noted, the call rests on the fitted dose curve; in most records, active means well fitted curve in the direction sought with a large enough effect; inconclusive means small, poorly fitted or top-dose-only effect, or another doubt; inactive means no such curve, though single readings can be large; an effect the other way counts as inactive or inconclusive.

Sequence of Rap guanine nucleotide exchange factor 3 (Homo sapiens) (O95398 whole entry, looked up): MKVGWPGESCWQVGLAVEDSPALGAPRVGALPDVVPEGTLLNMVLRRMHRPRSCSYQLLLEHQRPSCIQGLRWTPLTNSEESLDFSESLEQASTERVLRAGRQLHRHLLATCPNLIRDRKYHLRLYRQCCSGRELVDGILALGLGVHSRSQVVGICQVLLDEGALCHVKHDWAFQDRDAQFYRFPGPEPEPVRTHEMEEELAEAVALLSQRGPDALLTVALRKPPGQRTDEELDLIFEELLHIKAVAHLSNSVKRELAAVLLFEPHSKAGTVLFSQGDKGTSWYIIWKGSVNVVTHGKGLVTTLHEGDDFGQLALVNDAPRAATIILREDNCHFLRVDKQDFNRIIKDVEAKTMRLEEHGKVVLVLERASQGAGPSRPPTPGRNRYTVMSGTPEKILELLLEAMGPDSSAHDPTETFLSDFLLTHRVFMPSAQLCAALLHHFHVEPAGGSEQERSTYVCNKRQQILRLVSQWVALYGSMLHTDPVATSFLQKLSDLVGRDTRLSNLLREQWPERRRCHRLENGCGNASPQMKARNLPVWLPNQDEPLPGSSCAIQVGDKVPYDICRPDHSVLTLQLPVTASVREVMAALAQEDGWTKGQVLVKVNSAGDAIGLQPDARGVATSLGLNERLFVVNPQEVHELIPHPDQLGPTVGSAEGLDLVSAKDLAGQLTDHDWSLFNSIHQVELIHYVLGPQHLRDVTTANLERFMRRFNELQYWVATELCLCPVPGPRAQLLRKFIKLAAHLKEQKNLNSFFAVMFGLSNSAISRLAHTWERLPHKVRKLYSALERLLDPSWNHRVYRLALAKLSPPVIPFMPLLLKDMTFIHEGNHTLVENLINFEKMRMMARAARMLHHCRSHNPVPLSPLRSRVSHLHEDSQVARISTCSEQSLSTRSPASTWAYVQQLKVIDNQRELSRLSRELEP
Sequence of Rap guanine nucleotide exchange factor 4 (Homo sapiens) (Q8WZA2 whole entry, looked up): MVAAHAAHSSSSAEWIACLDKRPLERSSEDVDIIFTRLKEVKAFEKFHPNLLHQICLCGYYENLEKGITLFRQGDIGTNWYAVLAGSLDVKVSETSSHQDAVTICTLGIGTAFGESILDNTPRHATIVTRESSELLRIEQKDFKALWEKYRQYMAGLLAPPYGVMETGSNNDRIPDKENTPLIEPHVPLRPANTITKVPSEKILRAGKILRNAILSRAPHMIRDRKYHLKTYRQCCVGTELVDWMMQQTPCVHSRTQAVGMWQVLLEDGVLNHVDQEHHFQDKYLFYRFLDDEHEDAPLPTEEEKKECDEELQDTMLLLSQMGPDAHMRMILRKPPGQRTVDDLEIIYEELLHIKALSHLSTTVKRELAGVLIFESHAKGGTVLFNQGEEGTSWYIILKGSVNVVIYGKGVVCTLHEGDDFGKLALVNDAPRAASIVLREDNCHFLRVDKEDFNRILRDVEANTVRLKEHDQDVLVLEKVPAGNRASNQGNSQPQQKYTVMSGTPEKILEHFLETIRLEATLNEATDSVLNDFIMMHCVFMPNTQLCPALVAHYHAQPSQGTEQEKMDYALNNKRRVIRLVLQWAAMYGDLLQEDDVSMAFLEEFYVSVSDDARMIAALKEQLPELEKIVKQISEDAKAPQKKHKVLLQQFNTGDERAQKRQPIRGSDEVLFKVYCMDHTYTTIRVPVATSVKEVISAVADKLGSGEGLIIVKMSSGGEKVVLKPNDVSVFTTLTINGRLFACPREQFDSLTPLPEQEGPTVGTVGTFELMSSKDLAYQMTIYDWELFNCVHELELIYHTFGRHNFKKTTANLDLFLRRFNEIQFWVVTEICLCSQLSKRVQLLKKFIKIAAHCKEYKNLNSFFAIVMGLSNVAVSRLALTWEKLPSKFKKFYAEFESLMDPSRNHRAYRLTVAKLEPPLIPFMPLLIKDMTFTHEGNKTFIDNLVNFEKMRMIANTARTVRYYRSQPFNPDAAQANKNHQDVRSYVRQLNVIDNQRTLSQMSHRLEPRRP
Sequence of ATP-dependent DNA helicase Q1 (Homo sapiens) (P46063 whole entry, looked up): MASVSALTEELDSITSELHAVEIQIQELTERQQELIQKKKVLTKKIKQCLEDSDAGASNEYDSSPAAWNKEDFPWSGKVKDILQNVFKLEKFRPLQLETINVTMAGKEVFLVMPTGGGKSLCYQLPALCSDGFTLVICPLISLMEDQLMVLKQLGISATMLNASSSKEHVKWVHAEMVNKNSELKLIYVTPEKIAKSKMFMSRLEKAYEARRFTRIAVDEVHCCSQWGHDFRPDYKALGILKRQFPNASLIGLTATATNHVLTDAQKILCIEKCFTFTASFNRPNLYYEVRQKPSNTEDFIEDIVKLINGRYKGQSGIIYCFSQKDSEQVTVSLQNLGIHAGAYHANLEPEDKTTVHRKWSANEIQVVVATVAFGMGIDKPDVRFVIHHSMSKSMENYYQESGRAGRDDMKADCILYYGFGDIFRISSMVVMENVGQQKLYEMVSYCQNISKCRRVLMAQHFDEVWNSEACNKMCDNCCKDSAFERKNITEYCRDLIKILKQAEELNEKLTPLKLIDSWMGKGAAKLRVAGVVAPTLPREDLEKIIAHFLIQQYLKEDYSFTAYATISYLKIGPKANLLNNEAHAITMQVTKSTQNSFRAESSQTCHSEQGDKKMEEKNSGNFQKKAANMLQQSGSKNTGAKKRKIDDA
Sequence of Thyrotropin-releasing hormone receptor (Homo sapiens) (P34981 whole entry, looked up): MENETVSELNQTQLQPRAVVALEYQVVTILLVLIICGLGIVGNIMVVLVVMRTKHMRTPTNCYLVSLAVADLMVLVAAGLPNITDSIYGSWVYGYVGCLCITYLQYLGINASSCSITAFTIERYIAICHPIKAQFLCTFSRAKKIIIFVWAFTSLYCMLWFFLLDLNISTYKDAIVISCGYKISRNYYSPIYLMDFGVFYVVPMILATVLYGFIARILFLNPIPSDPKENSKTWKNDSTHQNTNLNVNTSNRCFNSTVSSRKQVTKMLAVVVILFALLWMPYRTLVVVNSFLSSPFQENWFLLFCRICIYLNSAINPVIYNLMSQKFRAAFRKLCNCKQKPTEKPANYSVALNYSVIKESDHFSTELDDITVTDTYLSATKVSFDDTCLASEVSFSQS
Sequence of Galactokinase (Homo sapiens) (P51570 whole entry, looked up): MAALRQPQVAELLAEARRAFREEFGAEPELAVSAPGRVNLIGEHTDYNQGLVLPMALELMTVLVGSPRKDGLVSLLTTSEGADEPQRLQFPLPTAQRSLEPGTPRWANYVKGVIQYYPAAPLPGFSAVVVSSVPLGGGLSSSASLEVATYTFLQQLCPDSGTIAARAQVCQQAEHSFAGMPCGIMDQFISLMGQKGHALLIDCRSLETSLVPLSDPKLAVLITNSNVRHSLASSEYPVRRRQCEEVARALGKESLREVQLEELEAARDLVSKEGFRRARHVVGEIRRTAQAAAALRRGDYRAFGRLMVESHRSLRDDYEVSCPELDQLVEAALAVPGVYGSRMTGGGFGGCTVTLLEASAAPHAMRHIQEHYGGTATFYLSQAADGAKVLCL

Take `Cc1cc(/C=C2\C(=O)NC(=O)N(Cc3ccccc3Cl)C2=O)c(C)n1-c1ccc(C(=O)O)cc1`: in assay [1], the Potency entry is “inactive”. The activation in assay [2] is -9.15% [at 17.1 µM, percent relative to cAMP agonist control]. The activity change, negative = inhibition in [3] is -6.02% [at 12.7 µM]; in assay [4], 4.25% [at 30.8 µM].
Turning to `COc1ccc(-n2c(/C=C/c3ccc(O)c(O)c3)nc3ccccc3c2=O)cc1`, the Potency entry in [1], in assay [2] and in [3] was “inactive” each time. In addition, in [4], the call was inactive.
Take `Cc1cccc(C)c1-n1nnnc1C(c1ccccc1OC(F)(F)F)N1CCC(n2c(=O)[nH]c3ccccc32)CC1` (centres undefined): the Potency result in [1], in assay [2], in [3] and in [5] was “inactive” throughout. Also, the compound was classed as inactive in assay [4].
For the compound `Oc1cc2c(cc1O)[C@H]1c3ccccc3CNC1CC2` (some centres undefined), the Potency entry in assay [6], in [8], in assay [15] and in [17] was “inactive” throughout. Moreover, the compound was called inactive in [7], in [16], in assay [19], in assay [20] and in assay [22]. The Potency in assay [9] is 10 µM (active); in assay [10] it was 12.6 µM (active); in assay [11], 11.2 µM (active); in [12] it was 8.91 µM (active); in [13], 10 µM (active); in [14], 11.2 µM (active). Besides, in assay [18], the Potency is 25.1 µM (active). Besides, the activation in assay [21] is 0.812%.
For `c1ccc(C(c2ccccc2)c2cccnc2)cc1`, the Potency entry in assay [1] and in assay [5] was “inactive” throughout. Also, the result in assay [4] was inactive.
With `COc1ccc(N2C(=O)/C(=C/C=C/c3ccccc3[N+](=O)[O-])C(=O)NC2=S)cc1`, the Potency entry in assay [1] is “inactive”. Besides, the activation in [2] is 17.4% [at 17.1 µM, percent relative to cAMP agonist control]; in assay [5] it was 4.75% [at 30.8 µM]. Also, the values for the activity change, negative = inhibition in assay [3] and in assay [4] were 0.334% [at 12.7 µM] and 15.6% [at 30.8 µM], respectively.
Turning to `Nc1c(C(=O)NCc2ccco2)c2nc3ccccc3nc2n1Cc1ccc(F)cc1`, the activity change, negative = inhibition in assay [23] is 108% [activator] (active). Moreover, the Potency in assay [24] is over 20.6 µM; in assay [25], 7.94 µM (active). Further, the Potency result in [1], in [2], in assay [3] and in assay [5] was “inactive” each time. In addition, the compound was called inactive in [4].
In the case of `C/C=C(/C)C(=O)O[C@H]1C(C)=C2C([C@@H]1OC(=O)CCCCCCC)[C@@](C)(OC(C)=O)C[C@@H](OC(=O)CCC)[C@@]1(O)[C@H]2OC(=O)[C@@]1(C)O` (some centres undefined), the compound was classed as inactive in assay [7], in assay [16], in [20], in assay [22] and in assay [29]. Further, the Potency entry in [8] and in assay [18] was “inactive” each time. Also, the Potency in assay [9] was 4.47 µM (active); in assay [10], 3.16 µM (active); in assay [26], 4.47 µM (active); in assay [11], 10 µM (active); in assay [12] it was 8.91 µM (active); in assay [13], 3.55 µM (active). Moreover, the Potency in assay [14] was 10 µM (active); in assay [17], 3.16 µM (active); in [27], 6.31 µM (active); in assay [28] it was 4.15 µM (active). Besides, the activation in assay [21] was 37.9% (active).

The record behind these values is PubChem BioAssay (NCATS).
